This is part of a sample that, as a whole, favours compounds with a hit. Of some 83,000 tested, about 20% had one in any assay.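 96-well plates, one dose, 48 hours. Percent growth reported; active if below 10.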 Activity calls are given as the source filed them.
Tests used:
Test in all cases: NCI-60 one-dose screen, 48 h (100 = growth as untreated, 0 = no growth, -100 = all killed)
[1] = system: HOP-92 NSCLC; details: 10 µM unless noted
[2] = system: COLO 205 colon; details: 10 µM
[3] = system: SF-295 CNS; details: 10 µM unless noted
[4] = system: SNB-19 CNS; details: 10 µM unless noted
[5] = system: LOX IMVI melanoma; details: 10 µM unless noted
[6] = system: SK-MEL-28 melanoma; details: 10 µM unless noted
[7] = system: EKVX NSCLC; details: 10 µM unless noted
[8] = system: SN12C renal; details: 10 µM unless noted
[9] = system: TK-10 renal; details: 10 µM unless noted
[10] = system: CAKI-1 renal; details: 10 µM unless noted
[11] = system: CCRF-CEM leukemia; details: 10 µM unless noted
[12] = system: SR leukemia; details: 10 µM
[13] = system: BT-549 breast; details: 10 µM
[14] = system: HCC-2998 colon; details: 10 µM unless noted
[15] = system: MALME-3M melanoma; details: 10 µM unless noted
[16] = system: RPMI-8226 leukemia; details: 10 µM unless noted
[17] = system: OVCAR-4 ovarian; details: 10 µM unless noted
[18] = system: IGROV1 ovarian; details: 10 µM
[19] = system: NCI-H522 lung; details: 10 µM unless noted

Measured: growth

CCC(/C=C(C)/C=C/C(=O)c1c(O)c(-c2ccc(O)cc2)c[nH]c1=O)CO (stereo not drawn)
inactive: [1] 26.2% | [2] 124% | [3] 81.1% | [4] 90.6% | [5] 87.2% | [6] 105% | [7] 89.2% | [8] 91.7% | [9] 130% | [10] 81.8% | [12] 19.9% | [13] 78.8% | [14] 106%
active: [11] 7.28%

CC(=O)N(C)C1=Nc2ccc(Cl)cc2C(c2ccccc2)=[N+]([O-])C1
inactive: [1] 92.5% | [2] 105% | [15] 121% | [3] 107% | [4] 96.3% | [5] 95.4% | [6] 124% | [7] 115% | [8] 97.2% | [9] 102% | [10] 99.8% | [11] 125% | [12] 86.1% | [16] 113% | [17] 114% | [18] 106% | [13] 106%

CC(CC(C#N)(c1ccccc1)c1ccccc1)N1CCOCC1 (stereo not drawn)
inactive: [1] 83.5% | [2] 101% | [15] 120% | [4] 92.2% | [5] 102% | [6] 123% | [8] 93.5% | [9] 105% | [10] 92.9% | [11] 99.5% | [12] 84.3% | [16] 103% | [13] 111%

COC(=O)C(=[N+]=[N-])C(=O)OC
inactive: [1] 82.9% | [19] 94% | [15] 110% | [3] 101% | [4] 103% | [5] 103% | [6] 105% | [8] 98% | [9] 92.5% | [10] 109% | [11] 61.4% | [16] 96.4% | [17] 97.1% | [18] 110% | [13] 103% | [14] 108%

ClCCN(CCCl)c1ccc(/C=C\c2ccnc3ccccc23)cc1
inactive: [1] 46.6% | [2] 88.8% | [15] 74.4% | [3] 69.4% | [4] 88.8% | [5] 80.3% | [6] 98.1% | [7] 81% | [11] 71% | [12] 48.2% | [17] 82.3% | [18] 81.6% | [13] 70.5% | [14] 91.6%

COc1ccc(C(=O)c2ccc([As]=O)cc2)cc1 (stereo not drawn)
active: [1] -96.1% | [19] -84.1% | [15] -87% | [3] -97.9% | [5] -97.1% | [6] -87.1% | [7] -98.1% | [8] -52.8% | [9] -100% | [10] -98.7% | [11] -25.1% | [16] -24% | [17] -91.4% | [13] -99.6% | [14] -88.5%

O=C(CC1(O)C(=O)Nc2ccc(F)cc21)c1ccc(C(=O)NCC2CCC3(CC2)OOC2(CCCCC2)OO3)cc1 (stereo not drawn)
active: [1] -65.3% | [15] -35.8% | [7] -29.9% | [10] -15.9% | [11] -32.1% | [12] -43.2% | [18] 3.82%
inactive: [2] 33.7% | [3] 79.3% | [4] 80.2% | [6] 78.5% | [8] 51.4% | [16] 12.7% | [17] 65.6% | [14] 113%

C[C@@H]1CC[C@@H]2[C@@H]1[C@H](OC(=O)/C=C/C1CCCCC1)[C@]1(C3CCCCC3)C[C@@H](OC(=O)CO)[C@@]2(C)O1
inactive: [1] 41.6% | [19] 46.9% | [15] 78.8% | [3] 72.7% | [4] 85.8% | [6] 74.5% | [7] 78.1% | [9] 81.7% | [11] 41.1% | [17] 61.1% | [18] 75.7% | [14] 49.5%
active: [10] -21.9% | [13] 0.314%

CO[C@@H]([CH2][Hg][S]C#N)[C@@H]([CH2][Hg][S]C#N)OC
inactive: [1] 76.2% | [19] 48.1% | [2] 66.2% | [15] 104% | [3] 113% | [4] 100% | [6] 104% | [7] 112% | [8] 98.2% | [9] 133% | [10] 107% | [11] 42.5% | [12] 66.5% | [16] 94.6% | [17] 95.4% | [18] 63.9% | [13] 107% | [14] 90.3%

O=C(C(=O)N1CCCC1)c1cn(CCCCCn2cc(C(=O)C(=O)N3CCCC3)c3ccccc32)c2ccccc12
inactive: [1] 37.2% | [19] 89.5% | [2] 110% | [15] 109% | [3] 93.9% | [4] 93.5% | [6] 106% | [7] 75.5% | [8] 82.3% | [9] 112% | [10] 73.9% | [12] 67.7% | [16] 66.2% | [18] 98.8% | [13] 90% | [14] 103%
active: [11] -26.6%
